Vaccinia mCherry: vaccinia inhibition (mCherry reporter). Potency, µM (titrated, usually from 36.5 µM), for the others: at the top dose activity change, negative = inhibition, hits mostly inhibitors. Vaccinia virus mCherry reporter infection, fluorescence. hit rate 0.63% among 310,000; calls by dose curve; tested in A549 cells; note: nearly all actives have a fitted effect of over 35% in size
Sm TGR inh: blocks Schistosoma mansoni thioredoxin glutathione reductase | Q962Y6 | purified TGR, DTNB reduction, TNB absorbance 405 nm | Potency, µM (titrated, usually from 114 µM), for the others: at the top dose activity change, negative = inhibition, actives largely listed as inhibitors | hit rate 3% among 360,000 | AID 485364; active = well fitted inhibition curve with a large enough effect; inconclusive = small, poorly fitted or top-dose-only effect; inactive = no such curve, though single readings can be large or run the other way; note: nearly all actives have a fitted effect of over 60% in size
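TGR 20 nM + NADPH 100 uM (dispensed conc.), cpd preinc 15 min RT; start with NADPH (500 uM addition) then DTNB (15 mM addition). Kinetic TNB absorbance, 405 nm filter. Four-parameter Hill fit across titration.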
Lassa entry inh: inhibitors of Lassa virus binding or cell entry; hit rate 1.2% among 300,000; Lassa virus pseudotype entry inhibition, cell reporter; Potency, µM (doses to about 37.9 µM), for the others: at the highest dose activity change, negative = inhibition, actives largely listed as inhibitors; calls by dose curve; tested in HEK293 cells; note: nearly all actives have a fitted effect of over 50% in size
Marburg entry inh: Marburg virus entry inhibition | Potency, µM (doses to about 37.8 µM), for the others: at the top dose activity change, negative = inhibition, most hits filed as inhibitors | hit rate 1.8% among 300,000 | AID 540276 | Marburg virus pseudotyped entry inhibition, cell reporter; calls by dose curve; tested in HEK293 cells
FMDV antiviral: foot and mouth disease virus antiviral activity; FMDV antiviral cell-based qHTS; Potency, µM (titrated, usually from 57.9 µM), for inactives: at the highest dose activity change, negative = inhibition, actives largely listed as inhibitors; hit rate 1.2% among 410,000; AID 1159524; calls by dose curve; tested in HEK293T cells; note: read-out not given here; nearly all actives have a fitted effect of over 45% in size
Vaccinia Venus: inhibitors of vaccinia virus (Venus reporter); Vaccinia virus Venus reporter expression, fluorescence; Potency, µM (top dose mostly 36.5 µM), without a hit: at the highest dose activity change, negative = inhibition, usual class: inhibitors; hit rate 0.46% among 330,000; AID 720580; calls by dose curve; tested in A549 cells; note: nearly all actives have a fitted effect of over 30% in size
Starred values were filed as active, the others as inactive; [ ] = remark or other dose. Most compounds without a hit are left out; they make up all but 5.4% or so of the library. % is set by controls: 0 for no effect and ±100 for the full control effect; potency is the fitted concentration of half-maximal effect.

For CN(Cc1cc(Cl)cc(Cl)c1O)Cc1c(O)ccc2ccccc12 the results were Vaccinia mCherry inconclusive, Lassa entry inh 14%[46.1 µM], Marburg entry inh -9%[46.1 µM], FMDV antiviral -2% and Vaccinia Venus -26%.
C=CCn1c(C)cc(C2=NNC(=NC(C)(C)C)SC2)c1C was read as Vaccinia mCherry -18%, Sm TGR inh -4%, Lassa entry inh inconclusive, Marburg entry inh inconclusive, FMDV antiviral inconclusive and Vaccinia Venus -25%.
C=CCn1c(=O)n([C@@H]2O[C@H](CO)[C@@H](O)[C@H]2O)c2nc(N)[nH]c(=O)c21 was read as FMDV antiviral -5%.
Screening Cc1ccc(-n2nnc(-c3nsc(NC(=O)c4ccccc4C)n3)c2C)cc1Cl returned Vaccinia mCherry -14%, Sm TGR inh 0%, Lassa entry inh -29%[46.1 µM], FMDV antiviral -9% and Vaccinia Venus -8%.
For CCOC(=O)C1=C(C)N(c2ccccc2)C(=O)/C1=C\c1ccc(O)c(OC)c1 the results were Vaccinia mCherry inconclusive, Sm TGR inh 3.2µM*, FMDV antiviral inconclusive and Vaccinia Venus -6%.
Screening CCC(C)(C)n1nnnc1C(c1ccc(C)cc1)N1CCC(C)CC1 (centres undefined) returned Sm TGR inh 0%, Lassa entry inh 3%, Marburg entry inh -28% and FMDV antiviral 1%.
For CCN1CCN(C(c2ccccc2Cl)c2c(O)cc(C)n(Cc3ccco3)c2=O)CC1 (centres undefined) the results were Vaccinia mCherry -17%, Sm TGR inh 4µM*, Lassa entry inh -1%[46.1 µM], FMDV antiviral -24% and Vaccinia Venus -20%.
For COc1ccc(OCC(=O)Nc2cc(-c3nn(C)c(=O)c4ccccc34)ccc2OC)cc1 the results were Sm TGR inh 4%, Lassa entry inh inconclusive, Marburg entry inh 4.1µM* and FMDV antiviral inconclusive.
CN1CCN(c2ccc(-c3nc(-c4ccccc4)no3)cc2[N+](=O)[O-])CC1 was read as Vaccinia mCherry -18%, Sm TGR inh -9%, Lassa entry inh inconclusive, Marburg entry inh -3%[46.1 µM], FMDV antiviral 0% and Vaccinia Venus -10%.
Screening O=C(C[N+]12CN3CN(CN(C3)C1)C2)c1ccc(O)c(O)c1 returned Vaccinia mCherry -14% and Vaccinia Venus -11%.
For CCOc1ccc(-c2nnc3ccc(SCC(=O)NCc4ccco4)nn23)cc1 the results were Sm TGR inh 15%, Lassa entry inh -13%, Marburg entry inh 1% and FMDV antiviral 12%.
Screening CCC1CN(CCNC(=O)c2cc(C(C)C)nn2C)Cc2cc(OC)ccc2O1 (centres undefined) returned Vaccinia mCherry -19%, FMDV antiviral -29% and Vaccinia Venus -19%.
`CCOc1ccccc1CNC(=O)CN1C(=O)CCc2cc(S(=O)(=O)N3CCCCC3)ccc21` gave Vaccinia mCherry -9%, Sm TGR inh 3%, Lassa entry inh 22%[46.1 µM], FMDV antiviral 13% and Vaccinia Venus -12%.
`CN(CCO)C(=O)c1cn(C2CCN(Cc3c(F)cccc3Cl)CC2)nn1` gave Vaccinia mCherry -9%, FMDV antiviral -11% and Vaccinia Venus 21%.
For O=C(Nc1ccc(Oc2cccnc2)nc1)c1ccc(C(F)(F)F)cc1 the results were Vaccinia mCherry -15%, Sm TGR inh 13%, Lassa entry inh -13%[46.1 µM], Marburg entry inh 5.6µM*, FMDV antiviral inconclusive and Vaccinia Venus -11%.
For Cc1csc(/C(=N/OC(=O)c2ccco2)C(N)=O)n1 the results were Sm TGR inh 4µM* and FMDV antiviral -13%.
For Cc1ccc(C)n1-c1ccc(C(=O)Nc2ccccc2)cc1 the results were Sm TGR inh 25µM*, Lassa entry inh -19%, Marburg entry inh -20% and FMDV antiviral 4%.
For COc1ccc(-c2csc(NC(=O)C3=NN(c4ccccc4)C(=O)CC3)n2)cc1 the results were Vaccinia mCherry -6%, Sm TGR inh -2%, Lassa entry inh inconclusive, Marburg entry inh inconclusive, FMDV antiviral 20µM* and Vaccinia Venus -20%.
`CCc1c(C)nc2cc(-c3cc(OC)cc(OC)c3)nn2c1N1CCCC1` gave Vaccinia mCherry -14%, Sm TGR inh 1%, Lassa entry inh -25%, Marburg entry inh 3.7µM* and Vaccinia Venus -21%.
Screening COc1ccc(S(=O)(=O)c2cn(Cc3ccccc3)c3cc(N4CCCC4)c(F)cc3c2=O)cc1 returned Vaccinia mCherry -12%, Sm TGR inh 1%, Lassa entry inh -23%[46.1 µM], FMDV antiviral -4% and Vaccinia Venus -5%.
For CCOC(=O)C1=C(C)N(c2ccccc2)C(=O)/C1=C\c1cccs1 the results were Vaccinia mCherry -2%, Sm TGR inh -4%, Lassa entry inh 14%, Marburg entry inh 4%, FMDV antiviral inconclusive and Vaccinia Venus 2%.
`O=C(CN(Cc1ccccc1)S(=O)(=O)c1ccccc1)N/N=C/c1ccc2c(c1)OCO2` gave Vaccinia mCherry -11%, Sm TGR inh 2%, Lassa entry inh 7.3µM*, Marburg entry inh inconclusive and Vaccinia Venus -26%.
CCN(CC)CCN1C(=O)C(=O)/C(=C(/O)c2ccc(OC)cc2)C1c1cccs1 (centres undefined) was read as Sm TGR inh 45µM*.
Screening c1ccc(-c2nc3n(c2-c2ccc4c(c2)OCO4)CCC3)nc1 returned Lassa entry inh 10µM*.
Screening COCCn1c(-c2ccc(OC(F)(F)C(F)C(F)(F)F)cc2)nc2c1c(=O)[nH]c(=O)n2CC(C)C (centres undefined) returned Sm TGR inh -6%, Lassa entry inh 2.8µM*, Marburg entry inh -5%, FMDV antiviral inconclusive and Vaccinia Venus -28%.
`COc1ccc(CN2CCN(C3CCOCC3)CC2CCO)c(C)c1C` (centres undefined) gave Vaccinia mCherry -3%, Sm TGR inh -35%, Lassa entry inh -1%[46.1 µM], Marburg entry inh 15%[46.1 µM], FMDV antiviral -23% and Vaccinia Venus -8%.
`COc1ccc(-c2nc(CS(=O)CC(=O)NCCC3=CCCCC3)c(C)o2)cc1` (centres undefined) gave Vaccinia mCherry inconclusive, Sm TGR inh 40µM*, FMDV antiviral 0% and Vaccinia Venus -30%.
`Cc1ccc(CN2CCC(CO)(CC3CCCCO3)CC2)o1` (centres undefined) gave Vaccinia mCherry -2%, Sm TGR inh 45µM*, Lassa entry inh 5%, Marburg entry inh 12%[46.1 µM], FMDV antiviral 7% and Vaccinia Venus 7%.
Screening O=C(Nc1nccs1)C(Cl)(Cl)Cl returned Vaccinia mCherry -10%, Sm TGR inh -5%, Lassa entry inh -10%, Marburg entry inh 12%[46.1 µM], FMDV antiviral -18% and Vaccinia Venus -5%.
`CCN(c1ccccc1)c1nnc(NC(=O)Nc2ccc(Br)cc2F)s1` gave Vaccinia mCherry 0%, Sm TGR inh 1%, Lassa entry inh -11%[46.1 µM], Marburg entry inh inconclusive, FMDV antiviral -12% and Vaccinia Venus 0%.

Screening data as filed in PubChem.
